The text below walks through data of PubChem BioAssay (NCI).

Structures are written as SMILES. This is part of a sample that, as a whole, favours compounds with a hit. Of some 79,000 tested, about 15% had one in any assay. Unmarked numbers belong to inactive results. The source made the active and inactive calls. No stated cut-off is given here; in the data, active means growth inhibition above about 70%; inactive means the rest.

A short description of the first assay: NCI Yeast Anticancer Drug Screen. Data for the sgs1 mgt1 strain (AID 161).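 Further: 0% = growth of cultures given vehicle only.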 The note with it: S. cerevisiae sgs1 mgt1 strain, at 5.0 µM (retest, dose inferred, filed as 0.5), hits give high values. The procedure, abridged: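 Growth of a repair-deficient yeast mutant was monitored after compound treatment and expressed as inhibition relative to vehicle-treated cultures.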
As to `Cc1cn(C2CC(Br)C(COC(c3ccccc3)(c3ccccc3)c3ccccc3)O2)c(=O)[nH]c1=O` (stereo not drawn), the growth inhibition was 8%.

In the case of `CC1CCN(CCOC(=O)C(c2ccccc2)C2C=CCCC2)C1` (stereo not drawn), the growth inhibition is 8%.

In the case of `C=CC(c1ccccc1)[C@@]1(OC(C)=O)C(=O)C(=O)OC1C1COC(C)(C)O1` (stereo partly drawn), the growth inhibition is 65%.

As for `CC(C)S(=O)(=O)ON1C(=O)c2ccc(N(C)C)cc2C1=O`, the growth inhibition is 16%.

As to `CCCC(Sc1ccccc1)c1ccccc1NC(C)=O` (stereo not drawn), the growth inhibition is 1%.

For `Oc1c(C(Nc2ccccn2)c2ccccc2)ccc2cccnc12` (stereo not drawn), the growth inhibition is -4%.

Take `CC(=O)NC1=C(Cl)C(=O)c2ccccc2C1=O`: the growth inhibition is 70% (active).

Regarding `CC1OC(c2ccc3c(c2)OCO3)OC1C` (stereo not drawn), the growth inhibition is -4%.

Turning to `CN(C)CC(CN1CCCC1)C(=O)c1ccccc1` (stereo not drawn), the growth inhibition was 13%.

For the compound `O=S(=O)(O)c1ccc2c(c1)C1C(C3C2C2(Cl)C(Cl)=C(Cl)C3(Cl)C2(Cl)Cl)C2(Cl)C(Cl)=C(Cl)C1(Cl)C2(Cl)Cl` (stereo not drawn), the growth inhibition was -19%.

Regarding `Cc1cc(Cl)nc2ccc(Cc3ccc4nc(Cl)cc(C)c4c3)cc12`, the growth inhibition is 7%.

For `CC1CCC2(C)C(CC=C(C=O)C2(O)C=O)C12CO2` (stereo not drawn), the growth inhibition is 99% (active).

For `Cc1c(C)c(C)c(C(=O)c2ccccc2C(=O)NCCSC(C)(C)C)c(C)c1C`, the growth inhibition was -15%.

Take `O=[N+]([O-])C(=C1Nc2ccccc2N1)C(Cl)=C(Cl)Cl`: the growth inhibition is 13%.

In the case of `CCCCNc1ccc(C(=O)OC2CCN(C)CC2)c(Cl)c1`, the growth inhibition was 99% (active).

Consider `CC(C)(C)OC(=O)c1ccc(NCC2=C(Br)C(=O)C=CC2=O)cc1`, for which the growth inhibition was 15%.

Regarding `N#CC(c1ccc(Cl)cc1)c1ccc([N+](=O)[O-])cc1` (stereo not drawn), the growth inhibition was 2%.

`O=C(CC(=O)c1ccccc1NC1=Cc2ccccc2C(=O)C1=O)C(=O)NC1=C(Cl)C(=O)c2ccccc2C1=O`: the growth inhibition was 14%.

In the case of `O=S(=O)(Nc1ccc2c3c(cccc13)C=C2)c1ccccc1`, the growth inhibition is -7%.

Consider `CC(=O)c1cccc(NC(=O)C(=O)NNc2n[nH]c(=S)n2N)c1`, for which the growth inhibition is 6%.

In the case of `Nc1ncc(C(=O)c2ccccc2)cc1[N+](=O)[O-]`, the growth inhibition was -61%.

As for `COc1ccc2cc(C3CCCC3(C)CC(=O)O)ccc2c1` (stereo not drawn), the growth inhibition is 4%.

As to `CNc1ccc(N=O)cc1`, the growth inhibition is 5%.

Take `S=c1sc2nc(Cl)nc(Cl)c2s1`: the growth inhibition is 100% (active).

On to `CC(=O)O/C=C1\c2ccccc2CCC1c1ccc2ccccc2c1` (stereo not drawn), for which the growth inhibition was 1%.

Consider `CC1(C)C2CCC(C2)C1OC(=O)c1ccccc1C(=O)O` (stereo not drawn), for which the growth inhibition was -5%.

Take `Cc1cc(=O)oc2c3c(ccc12)OC(c1ccc(Br)cc1)CC3=O` (stereo not drawn): the growth inhibition was 19%.

For `Cc1cc(N(CCOS(C)(=O)=O)CCOS(C)(=O)=O)ccc1C=Nc1cccc(Cl)c1`, the growth inhibition is 4%.

Turning to `CN(C)CCOc1cc2c(c3ccccc13)-c1ccccc1C2O` (stereo not drawn), the growth inhibition was 9%.

`NC(=S)C(=Nc1ccccc1F)Nc1ccccc1F`: the growth inhibition is -10%.

Consider `CCCCOc1ccc(NC(=S)Nc2ccc(OCCN(CC)CC)cc2)cc1`, for which the growth inhibition was 21%.

Take `CC1CCN(CC(=O)N2c3ccccc3Sc3cc4ccccc4cc32)CC1`: the growth inhibition was -15%.

Consider `CC(C)C1COC(c2ccc3ccccc3c2-c2c(O[Si](C)(C)C(C)(C)C)ccc3ccccc23)=N1` (stereo not drawn), for which the growth inhibition was 12%.

`CN(C)c1ccc(/C=C(\C#N)c2cccc(Cl)c2)cc1`: the growth inhibition was 4%.

With `CCN(CC)CCNc1ccc(C)c2oc3ccc(O)cc3c(=O)c12`, the growth inhibition is -1%.

`CN(C)CC1CCc2c(ccc3ccccc23)C1=O` (stereo not drawn): the growth inhibition was 29%.

Turning to `C[C@]12CCC(=O)C=C1CC[C@@H]1[C@@H]2[C@@H](O)C[C@@]2(C)[C@H]1CC[C@]2(O)C(=O)COC(=O)CCC1CCCC1`, the growth inhibition is 51%.

Turning to `O=C(CSc1nnc(Cc2ccccc2)o1)Nc1ccc(Cl)cc1[N+](=O)[O-]`, the growth inhibition was 4%.

Consider `Cc1cccc2c1Oc1ccccc1C2N1C(=O)/C(=C/c2ccccc2Cl)SC1=S` (stereo not drawn), for which the growth inhibition was 100% (active).

The assay is the same for the next values; noted with them: S. cerevisiae sgs1 mgt1 strain, at 50.0 µM (retest, dose inferred, filed as 5.0), hits give high values.
On to `Cc1cn(C2CC(Br)C(COC(c3ccccc3)(c3ccccc3)c3ccccc3)O2)c(=O)[nH]c1=O` (stereo not drawn), for which the growth inhibition is 33%.

As to `CC1CCN(CCOC(=O)C(c2ccccc2)C2C=CCCC2)C1` (stereo not drawn), the growth inhibition is 77% (active).

In the case of `C=CC(c1ccccc1)[C@@]1(OC(C)=O)C(=O)C(=O)OC1C1COC(C)(C)O1` (stereo partly drawn), the growth inhibition is 100% (active).

As to `CC(C)S(=O)(=O)ON1C(=O)c2ccc(N(C)C)cc2C1=O`, the growth inhibition was 34%.

In the case of `CCCC(Sc1ccccc1)c1ccccc1NC(C)=O` (stereo not drawn), the growth inhibition is 26%.

As to `Oc1c(C(Nc2ccccn2)c2ccccc2)ccc2cccnc12` (stereo not drawn), the growth inhibition is 96% (active).

Consider `CC(=O)NC1=C(Cl)C(=O)c2ccccc2C1=O`, for which the growth inhibition is 100% (active).

Take `CC1OC(c2ccc3c(c2)OCO3)OC1C` (stereo not drawn): the growth inhibition is -5%.

`CN(C)CC(CN1CCCC1)C(=O)c1ccccc1` (stereo not drawn): the growth inhibition is 32%.

With `O=S(=O)(O)c1ccc2c(c1)C1C(C3C2C2(Cl)C(Cl)=C(Cl)C3(Cl)C2(Cl)Cl)C2(Cl)C(Cl)=C(Cl)C1(Cl)C2(Cl)Cl` (stereo not drawn), the growth inhibition is 77% (active).

For the compound `Cc1cc(Cl)nc2ccc(Cc3ccc4nc(Cl)cc(C)c4c3)cc12`, the growth inhibition was 7%.

Regarding `CC1CCC2(C)C(CC=C(C=O)C2(O)C=O)C12CO2` (stereo not drawn), the growth inhibition is 99% (active).

For `Cc1c(C)c(C)c(C(=O)c2ccccc2C(=O)NCCSC(C)(C)C)c(C)c1C`, the growth inhibition is -31%.

Turning to `O=[N+]([O-])C(=C1Nc2ccccc2N1)C(Cl)=C(Cl)Cl`, the growth inhibition was 22%.

As for `CCCCNc1ccc(C(=O)OC2CCN(C)CC2)c(Cl)c1`, the growth inhibition was 98% (active).

Take `CC(C)(C)OC(=O)c1ccc(NCC2=C(Br)C(=O)C=CC2=O)cc1`: the growth inhibition is 97% (active).

Take `N#CC(c1ccc(Cl)cc1)c1ccc([N+](=O)[O-])cc1` (stereo not drawn): the growth inhibition is 84% (active).

For `O=C(CC(=O)c1ccccc1NC1=Cc2ccccc2C(=O)C1=O)C(=O)NC1=C(Cl)C(=O)c2ccccc2C1=O`, the growth inhibition was 86% (active).

In the case of `O=S(=O)(Nc1ccc2c3c(cccc13)C=C2)c1ccccc1`, the growth inhibition was 97% (active).

For `CC(=O)c1cccc(NC(=O)C(=O)NNc2n[nH]c(=S)n2N)c1`, the growth inhibition was 90% (active).

Consider `Nc1ncc(C(=O)c2ccccc2)cc1[N+](=O)[O-]`, for which the growth inhibition is -45%.

With `COc1ccc2cc(C3CCCC3(C)CC(=O)O)ccc2c1` (stereo not drawn), the growth inhibition was 8%.

Turning to `CNc1ccc(N=O)cc1`, the growth inhibition is 57%.

As for `S=c1sc2nc(Cl)nc(Cl)c2s1`, the growth inhibition is 99% (active).

`CC(=O)O/C=C1\c2ccccc2CCC1c1ccc2ccccc2c1` (stereo not drawn): the growth inhibition is 11%.

With `CC1(C)C2CCC(C2)C1OC(=O)c1ccccc1C(=O)O` (stereo not drawn), the growth inhibition was 6%.

On to `Cc1cc(=O)oc2c3c(ccc12)OC(c1ccc(Br)cc1)CC3=O` (stereo not drawn), for which the growth inhibition is 20%.

Take `Cc1cc(N(CCOS(C)(=O)=O)CCOS(C)(=O)=O)ccc1C=Nc1cccc(Cl)c1`: the growth inhibition was 61%.

For `CN(C)CCOc1cc2c(c3ccccc13)-c1ccccc1C2O` (stereo not drawn), the growth inhibition was 69%.

Turning to `NC(=S)C(=Nc1ccccc1F)Nc1ccccc1F`, the growth inhibition is 70% (active).

For the compound `CCCCOc1ccc(NC(=S)Nc2ccc(OCCN(CC)CC)cc2)cc1`, the growth inhibition was 67%.

With `CC1CCN(CC(=O)N2c3ccccc3Sc3cc4ccccc4cc32)CC1`, the growth inhibition is 12%.

For `CC(C)C1COC(c2ccc3ccccc3c2-c2c(O[Si](C)(C)C(C)(C)C)ccc3ccccc23)=N1` (stereo not drawn), the growth inhibition was 12%.

With `CN(C)c1ccc(/C=C(\C#N)c2cccc(Cl)c2)cc1`, the growth inhibition was 12%.

Consider `CCN(CC)CCNc1ccc(C)c2oc3ccc(O)cc3c(=O)c12`, for which the growth inhibition was 29%.

`CN(C)CC1CCc2c(ccc3ccccc23)C1=O` (stereo not drawn): the growth inhibition was 76% (active).

Regarding `C[C@]12CCC(=O)C=C1CC[C@@H]1[C@@H]2[C@@H](O)C[C@@]2(C)[C@H]1CC[C@]2(O)C(=O)COC(=O)CCC1CCCC1`, the growth inhibition was 96% (active).

`O=C(CSc1nnc(Cc2ccccc2)o1)Nc1ccc(Cl)cc1[N+](=O)[O-]`: the growth inhibition is 49%.

Consider `Cc1cccc2c1Oc1ccccc1C2N1C(=O)/C(=C/c2ccccc2Cl)SC1=S` (stereo not drawn), for which the growth inhibition is 29%.
